# Measurements: PubChem BioAssay (NCI)
# Several values for one entry are separate records, joined by “and”; a condition that tells them apart may be missing. Identical values can stand only once. This is part of a sample that, as a whole, favours compounds with a hit. Of some 83,000 tested, about 20% had one in any assay.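 Compound tested at a single concentration for 48 hours in 96-well plates; a percent growth value below 10 was scored as active.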 Unmarked numbers belong to inactive results. Activity calls are given as the source filed them.
# Tested on: MCF7 breast
# Assay: NCI-60 one-dose screen, 48 h (100 = growth as untreated, 0 = no growth, -100 = all killed)
# Settings: 1 µM
row,SMILES,growth
1,CC/C(=C(\c1ccc(O)cc1)c1ccc(OCCN(C)C(=O)COCCNC(=O)Cc2ccc3c(c2)CN([C@@H]2CCC(=O)NC2=O)C3=O)cc1)c1ccccc1,33.4%
2,CC/C(=C(\c1ccc(O)cc1)c1ccc(OCCN(C)C(=O)CCOCCNC(=O)c2ccc3c(c2)CN([C@@H]2CCC(=O)NC2=O)C3=O)cc1)c1ccccc1,27.9%
3,CC/C(=C(/c1ccc(O)cc1)c1ccc(OCCN(C)C(=O)CCOCCNC(=O)Cc2ccc3c(c2)CN([C@@H]2CCC(=O)NC2=O)C3=O)cc1)c1ccccc1,34.7%
4,CC/C(=C(/c1ccc(O)cc1)c1ccc(OCCN(C)C(=O)COCCOCCNC(=O)c2ccc3c(c2)CN([C@@H]2CCC(=O)NC2=O)C3=O)cc1)c1ccccc1,26.3%
5,CC/C(=C(\c1ccc(O)cc1)c1ccc(OCCNC)cc1)c1ccccc1,24.9%
6,CC/C(=C(/c1ccc(O)cc1)c1ccc(OCCN(C)C(=O)COCCOCCNC(=O)Cc2ccc3c(c2)CN([C@@H]2CCC(=O)NC2=O)C3=O)cc1)c1ccccc1,36.1%

# Same assay, conditions: 10 µM
row,SMILES,growth
1,CC/C(=C(\c1ccc(O)cc1)c1ccc(OCCN(C)C(=O)COCCNC(=O)Cc2ccc3c(c2)CN([C@@H]2CCC(=O)NC2=O)C3=O)cc1)c1ccccc1,20%
2,CC/C(=C(\c1ccc(O)cc1)c1ccc(OCCN(C)C(=O)CCOCCNC(=O)c2ccc3c(c2)CN([C@@H]2CCC(=O)NC2=O)C3=O)cc1)c1ccccc1,24%
3,CC/C(=C(/c1ccc(O)cc1)c1ccc(OCCN(C)C(=O)CCOCCNC(=O)Cc2ccc3c(c2)CN([C@@H]2CCC(=O)NC2=O)C3=O)cc1)c1ccccc1,31.5%
4,CC/C(=C(/c1ccc(O)cc1)c1ccc(OCCN(C)C(=O)COCCOCCNC(=O)c2ccc3c(c2)CN([C@@H]2CCC(=O)NC2=O)C3=O)cc1)c1ccccc1,18.9%
5,CC/C(=C(\c1ccc(O)cc1)c1ccc(OCCNC)cc1)c1ccccc1,25.8%
6,CC/C(=C(/c1ccc(O)cc1)c1ccc(OCCN(C)C(=O)COCCOCCNC(=O)Cc2ccc3c(c2)CN([C@@H]2CCC(=O)NC2=O)C3=O)cc1)c1ccccc1,19.6%

# Same assay, conditions: 10 µM unless noted
row,SMILES,growth
1,N#CC1=C(c2cccs2)Nc2c(c(-c3ccccc3)nn2-c2ccccc2)C12C(=O)Nc1ccccc12 (centres undefined),31.4%
2,O=C1CC(c2ccc(I)cc2)OC2C=Cc3ccccc3C12 (centres undefined),83.3%
3,COc1ccc([C@H]2C(C(=O)c3ccc(Cl)cc3)C3(N[C@@H]2c2ccccc2)C(=O)Nc2ccccc23)cc1 (some centres undefined),7.51% (active)
4,COc1ccc2c(c1)N=c1c-2cc2c(O)[nH]c(=S)n2c1=O,34.6%
5,Cc1cc(N=C(N)c2ccccc2)ccc1OCCCCCCCCn1ccnc1,-4.6% (active)
6,CS(=O)(=O)Nc1cc(-c2ccc3ncnc(N4CCc5cc(F)c(Cl)cc54)c3c2)cnc1Cl,8.15% (active)
7,COc1cc(NC(=O)C(C)C)ccc1C(=O)NC(=S)Nc1ccc(S(N)(=O)=O)cc1,101%
8,CC1=C(C(=O)OC(C)C)C(c2ccc(O)cc2)NC(=O)N1 (centres undefined),98.6%
9,COc1cccc(/C=C/c2nc3ccccc3c(=O)n2CC(=O)Nc2ccccc2)c1,41.6%
10,COC(=O)c1c(C(=O)OC)c2ccc3c4ccccc4ccc3n2c1C(=O)OC,85.4%
11,CCCCCCCCc1cccc(CC(=O)Nc2ccc(C)cc2C(=O)O)c1,36.7% [25 µM]
12,O=C(c1cc2cc(OCCCN3CCC3)ccc2[nH]1)N1C[C@@H](CCl)c2c1cc(OCc1ccccc1)c1ccccc21,-9.07% (active)
13,CC(C)(C)OC(=O)N1CCC2(CC1)Oc1ccccc1[C@H]1CC(c3ccc(Br)cc3)=NN12,59.9%
14,COc1ccc(NC2=C(I)C(=O)C(C)=C(C)C2=O)cc1,-8.31% (active)
15,CC[C@]12C=CCN3CC[C@@]4(c5ccc(OC)cc5N(C)[C@H]4[C@@](O)(C(=O)OC)[C@@H]1OC(=O)CCCC[P+](c1ccc(F)cc1)(c1ccc(F)cc1)c1ccc(F)cc1)[C@@H]32,5.18% (active)
16,FC(F)(F)c1cc2c(Cl)ncnc2n1CCN1CCCCC1,52.1%

row,SMILES,growth
1,O=C(CSc1nnc(-c2ccc(-c3nc4ccc(Cl)cc4[nH]3)cc2)o1)Nc1ccccc1,33.3%
2,Cc1cccc(NCC(=O)N2CCN(c3ncnc4c3cnn4-c3ccccc3)CC2)c1,45.6%
3,CS(=O)(=O)c1ccc(-n2nc(C(=O)NCc3ccccc3)cc2-c2ccc(Cl)cc2)cc1,70.1%
4,CS(=O)(=O)Nc1cccc(-n2c(COc3ccc(OC(F)(F)F)cc3)nc3ccccc32)c1,65.6% and 102%
5,O=C(CSc1nc2sc3c(c2c(=O)n1-c1ccc(Cl)cc1)CCCC3)NNC(=O)c1ccc(Br)cc1,54.1%
6,O=C(c1ccc(Cl)cc1)C1[C@H](c2ccccc2Cl)[C@@H](c2ccccc2)NC12C(=O)Nc1ccccc12 (some centres undefined),-19% (active)
7,O=C1NC(=NC23CC4CC(CC(C4)C2)C3)N/C1=C\c1ccc2ncccc2c1,-11.4% (active)
8,N#CC1=C(c2ccco2)Nc2c(c(-c3ccccc3)nn2-c2ccccc2)C12C(=O)Nc1ccc(Cl)cc12 (centres undefined),21.3%
9,O=C(c1ccc(O)cc1)C1[C@H](c2ccccc2Br)[C@@H](c2ccccc2)NC12C(=O)Nc1ccccc12 (some centres undefined),10.7%
10,c1ccc(CSc2nnc(-c3ccc4nc(-c5ccccc5)[nH]c4c3)o2)cc1,1.53% (active)
11,O=C(CSc1nnc(-c2ccc(-c3nc4ccccc4[nH]3)cc2)o1)Nc1ccccc1,72.7%
12,CCCCCCCCCCCCCCCCCC(=O)Nc1ccc(OC)cc1,93.3%
13,Nc1nn2c(-c3cc4ccccc4oc3=O)ccnc2c1N=Nc1ccccc1,52.7%
14,O=C1NC(=S)/C(=C/c2cn(-c3ccccc3)nc2-c2ccccc2)S1,3.28% (active)
15,CC(Nc1ncnc2ccc(-c3ccc4oc(N)nc4c3)cc12)c1ccccc1 (centres undefined),-73.1% (active)
16,O=C(N/N=C/c1ccsc1)c1[nH]c2ccc(Br)cc2c1-c1ccccc1,-50.9% (active)
